Laboratory results taken from the supplement of paper PMC6555819.

Experiments:
Assay in all cases: PBM binding z-score (relative to random genomic background probes); higher = stronger binding; sequences stand for … in GC…GCGATTGACAGCGTAGAATGAAGG
[1] = tested on: FXR:RXRa (NR concentration 270 nM, RXRa partner concentration 90 nM)
Summary of the method: (§1)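 Custom Agilent 4×180K protein-binding microarrays carried double-stranded probes, each with a 34-nt variable region. These regions held direct-repeat seeds, single-nucleotide variants, half-site ablations and random human genomic background sequences. Ligand-free nuclear receptor dimers were incubated on the arrays for 1 h, antibodies against each partner (one per run) detected binding, and scanned fluorescence was regression-normalized. Binding z-scores take the random background probes as reference.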

[2] = tested on: LXRa:RXRa (NR concentration 270 nM, RXRa partner concentration 90 nM)
Summary of the method: as §1

[3] = tested on: LXRa homodimer (NR concentration 270 nM)
Summary of the method: as §1

[4] = tested on: LXRb:RXRa (NR concentration 270 nM, RXRa partner concentration 90 nM)
Summary of the method: as §1

[5] = tested on: LXRb homodimer (NR concentration 270 nM)
Summary of the method: as §1

[6] = tested on: PPARa:RXRa (NR concentration 270 nM, RXRa partner concentration 90 nM)
Summary of the method: as §1

[7] = tested on: PPARg:RXRa (NR concentration 180 nM, RXRa partner concentration 90 nM)
Summary of the method: as §1

[8] = tested on: PPARg:RXRa 270nM:90nM, anti-RXR (NR concentration 270 nM, RXRa partner concentration 90 nM)
Summary of the method: as §1

[9] = tested on: PPARg:RXRa 30nM:10nM, anti-RXR (NR concentration 30 nM, RXRa partner concentration 10 nM)
Summary of the method: as §1

[10] = tested on: PPARg:RXRa 90nM:30nM, anti-RXR (NR concentration 90 nM, RXRa partner concentration 30 nM)
Summary of the method: as §1

| Sequence | PBM binding z-score [1] | PBM binding z-score [2] | PBM binding z-score [3] | PBM binding z-score [4] | PBM binding z-score [5] | PBM binding z-score [6] | PBM binding z-score [7] | PBM binding z-score [8] | PBM binding z-score [9] | PBM binding z-score [10] |
| --- | --- | --- | --- | --- | --- | --- | --- | --- | --- | --- |
| TCGATTAGGTTAGTCGGGGCATTCAGCCAACATA | 0.428 | 0.421 | -0.073 | 0.839 | -0.164 | 0.801 | -0.279 | 1.29 | 2.61 | 1.79 |
| TGTCAAAGTTGAAAGGTAACGTAAGTATCCACAC | 1.27 | 1.12 | -0.229 | 1.38 | -0.452 | 3.49 | 5.4 | 5.19 | 2.72 | 4.73 |
| CCTCGGAGGACAGAAGGTCAGAGCAGTCCGCTTT | 1.47 | 1.7 | 0.116 | 1.25 | -0.798 | 2.04 | 0.114 | 0.948 | -0.57 | 0.201 |
| TATTGTAGATCAATAGAGGTTAAGAAAGTGCGCT | 0.833 | 3.7 | 0.984 | 1.79 | 0.902 | 1.97 | 0.757 | 0.86 | 0.535 | 0.718 |
| CCTACTGGGCCAAAGGTCATTGAGTCCAATGCTC | 4.97 | 5.37 | 3.87 | 4.99 | 0.584 | 6.7 | 11.6 | 9.86 | 10.1 | 10.7 |
| CGAACTAGGTAAGAACAGGACAGTGAAGGATGAT | -0.196 | -0.204 | -0.208 | -0.602 | -0.626 | 0.502 | 0.928 | 0.462 | 0.267 | 0.273 |
| CCAGACAGGTGTGAAGGTAACTCAGCCTCGATTA | -0.289 | -0.378 | 0.0718 | -0.315 | -0.724 | -0.298 | 0.084 | -0.131 | -0.615 | -0.443 |
| CCTACTGGGTCAAAAAGGTCATTGATGCCGATAA | 5.59 | 5.57 | 4.15 | 5.29 | 1.01 | 5.73 | 7 | 6.52 | 4.03 | 5.73 |
| TCATATAGGTAATACTGGTGAAAGTCGGCATCTA | 0.82 | 1 | 0.397 | 0.738 | 0.101 | 1.29 | 0.902 | 2.27 | 3.82 | 3.28 |
| CCTAGCAGGCCAGGGTCAATCAAGCATTTCGCTT | 3.41 | 2.94 | -0.348 | 3.36 | -1.18 | 4.23 | 0.925 | 1.66 | -0.329 | 0.705 |
| CGAACTAGGTCATCCAGGATAGTGAATACATTGA | 4.33 | 2.51 | 0.425 | 2.22 | -0.0288 | 4.87 | 7.49 | 6.2 | 3.48 | 5.72 |
| CAGCCTAGGTCAGGGCCATTATAGGAGGAACGTT | 1.65 | 1.08 | -0.000598 | 0.902 | -0.851 | 2.17 | 1.2 | 1.24 | -0.158 | 0.533 |
| TCTAGCTGGCCAGAGGGTCACTCAAGAGGTACGG | 1.2 | 0.792 | -0.669 | 1.05 | -0.983 | 1.89 | 0.596 | 1.85 | 1.77 | 1.44 |
| TCTTGTAGATCAACAGGAGGTTATGAAAGATCGA | 0.335 | 1.2 | 0.215 | 0.914 | -0.0997 | 1.2 | 0.228 | 1.25 | 2.43 | 1.78 |
| CCTAGTTCGTCAGGAGGTCACACACCGGATATGA | 3.66 | 4.1 | 2.37 | 3.64 | 1.22 | 4.28 | 2.29 | 3.03 | 1.04 | 2.19 |
| CCTTACGGGTCACTGATAGGTTATAGCATTTGGA | 5.04 | 4.27 | 0.473 | 3.53 | 0.0559 | 5 | 4.57 | 4.4 | 1.47 | 3.36 |
| CCTAGCAGGACAGGGTCACTCAAGCATTTCGCTT | 2.28 | 1.99 | -0.28 | 2.4 | -0.799 | 3.41 | 0.993 | 1.68 | -0.413 | 0.404 |
| ACAGACGGGTGAGTGAAGGTAACTCAGCTGGACG | 0.431 | -0.164 | -0.31 | -0.488 | -0.833 | 0.0344 | 0.424 | -0.249 | -0.296 | -0.268 |
| CCTAGCAGGCCAGGGTCACTCAGGCATTTCGCTT | 1.73 | 1.43 | -0.738 | 1.49 | -0.994 | 2.75 | 0.469 | 1.25 | -0.561 | 0.308 |
| ATCTTTAGGTAAAGATAGTTCAGTGAATGCAAAT | 0.178 | 4.41 | 0.491 | 0.995 | 0.495 | 0.508 | 0.63 | 0.465 | 0.338 | 0.506 |
| CCGACTGGGGCAAAGGTTACCATCCTCAGTACGA | 1.66 | 1.25 | -0.21 | 1.79 | -0.941 | 5.49 | 10.9 | 9.37 | 8.35 | 10.1 |
| TCATATAGGTAACCAGGTGAAAGTCCGTAAGTTA | 0.67 | 0.846 | 0.139 | 1.04 | 0.073 | 2.95 | 4.7 | 4.35 | 4.08 | 4.4 |
| CGAATTAGGTCAAGGACAGTGAATCTCCGCACGC | 4 | 2.54 | 0.286 | 1.97 | 0.123 | 4.92 | 6.8 | 6.22 | 3.82 | 5.57 |
